Results taken from PubChem BioAssay AID488969 (Vanderbilt High Throughput Screening Facility, 2010).
In all, about 110,000 compounds were measured (“z-score”: median about -0.1, highest 2% from about 2 on). Many of the other results were omitted from the sample, so the highest values are more common in it than they were. Calls of active or inactive are those of the source.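 How the source made its calls: active means z-score in the third read window above 3 or below -3; inactive means the rest.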

molecular target: Metabotropic glutamate receptor 8 (Rattus norvegicus) (UniProt P70579); test: mGluR8 Gi/Go-coupled signaling modulation – cell-based, rat, thallium flux, HTS, primary screen (AID 488969); conditions: HEK293 rat mGluR8, GIRK (G protein-gated inwardly rectifying potassium channel) thallium flux, FluoZin2; at 10 µM; stronger effect = higher value; submaximal glutamate (EC20) added with thallium
Sequence (P70579 whole entry, looked up): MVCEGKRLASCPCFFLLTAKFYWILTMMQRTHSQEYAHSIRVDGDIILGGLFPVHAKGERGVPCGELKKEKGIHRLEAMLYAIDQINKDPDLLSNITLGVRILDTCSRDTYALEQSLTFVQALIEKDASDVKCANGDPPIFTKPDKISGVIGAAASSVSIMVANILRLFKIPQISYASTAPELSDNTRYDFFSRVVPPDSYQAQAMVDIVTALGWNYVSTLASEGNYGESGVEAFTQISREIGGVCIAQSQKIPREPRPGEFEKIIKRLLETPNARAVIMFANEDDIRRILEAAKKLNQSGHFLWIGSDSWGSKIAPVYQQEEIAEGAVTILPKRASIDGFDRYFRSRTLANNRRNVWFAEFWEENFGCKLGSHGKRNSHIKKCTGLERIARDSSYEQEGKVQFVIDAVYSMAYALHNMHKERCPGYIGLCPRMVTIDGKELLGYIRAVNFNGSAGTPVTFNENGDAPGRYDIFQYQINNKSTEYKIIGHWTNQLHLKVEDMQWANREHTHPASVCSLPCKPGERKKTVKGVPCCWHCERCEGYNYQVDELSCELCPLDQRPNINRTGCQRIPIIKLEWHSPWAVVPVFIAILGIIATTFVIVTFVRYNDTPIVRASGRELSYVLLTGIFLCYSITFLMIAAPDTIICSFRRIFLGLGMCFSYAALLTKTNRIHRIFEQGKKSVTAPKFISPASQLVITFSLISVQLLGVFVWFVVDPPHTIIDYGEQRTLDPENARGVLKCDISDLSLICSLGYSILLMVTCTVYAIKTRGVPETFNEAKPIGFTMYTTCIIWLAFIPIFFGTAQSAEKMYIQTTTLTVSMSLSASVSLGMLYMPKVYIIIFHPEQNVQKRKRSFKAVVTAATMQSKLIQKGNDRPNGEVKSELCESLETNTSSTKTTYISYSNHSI

Row | Compound | z-score
1 | COc1cc(C)ccc1OCCCON1C(=O)CCC1=O | 0.122
2 | CC(=O)NC12CC3CC(CC(CC(=O)O)(C3)C1)C2 | 0.634
3 | Cc1c(C(=O)NCc2ccccc2)oc2ccc(S(=O)(=O)N3CCC4(CC3)OCCO4)cc12 | -0.293
4 | Cc1ccccc1C(=O)NC(=S)NCCc1ccccc1 | 6.68 (active)
5 | N#Cc1nc(-c2ccccc2F)oc1N1CCCC1 | -0.139
6 | CCOC(=O)Nc1nnc(-c2ccc(OC)cc2)s1 | 0.0823
7 | c1ccc(C2(c3ccccc3)OCC(Cn3cncn3)O2)cc1 (centres undefined) | 0.218
8 | O=C(Nc1nc(-c2cc3ccccc3oc2=O)cs1)c1ccc(Br)o1 | 13.7 (active)
9 | C=CCNC(=O)NC(=S)c1ccccc1 | 3.72 (active)
10 | CCN(CC)CCNC(=O)CS(=O)Cc1nc(-c2ccc(Cl)cc2)oc1C (centres undefined) | 2.41
11 | COc1ccc(C(=O)CC(=O)C(=O)NCCc2cccc(C)c2)cc1 | 3.99 (active)
12 | Cc1ccc(C)c2[nH]c(=O)c(C(c3nnnn3Cc3ccccc3)N3CCc4ccccc4C3)cc12 (centres undefined) | -0.148
13 | CC(c1ccccc1)N1C(=O)c2ccc(C(=O)NCc3ccco3)cc2C1=O (centres undefined) | -0.54
14 | CCOC(=O)c1ccccc1NC(=O)Nc1ccc(OC)c(OC)c1 | 0.154
15 | O=S(=O)(Nc1ccc2nc(-c3ccc(Br)o3)[nH]c2c1)c1ccccc1 | -0.849
16 | O=C(Nc1ccc([N+](=O)[O-])cn1)c1cc(-c2cccc(Br)c2)nc2ccccc12 | 0.61
17 | O=C(c1cnn2c(C(F)(F)F)cc(-c3ccco3)nc12)N1CCCc2ccccc21 | -0.976
18 | O=C(/C=C/c1ccccc1)c1cc(Br)ccc(=O)c1O | 14 (active)
19 | COc1cc(-c2nnc(CSc3nc4ccccc4s3)o2)cc(OC)c1OC | -3.36 (active)
20 | CCOCc1nnc(NC(=O)c2cccs2)s1 | 0.125
21 | OC1CCN(c2c3c(nc4cc(-c5ccc(Cl)cc5)nn24)CCC3)CC1 | -0.738
22 | CC(C)C(C)(C#N)NC(=O)CSc1ncnc2sc(-c3ccccc3)cc12 (centres undefined) | 4.81 (active)

Row | Compound | z-score
23 | COc1ccc(CCn2c(=N)c(C(=O)NCc3ccco3)cc3c(=O)n4ccccc4nc32)cc1 | 0.369
24 | O=C(CCn1nc(-c2ccccc2)c2ccccc2c1=O)NCC1CCCO1 (centres undefined) | -0.116
25 | CCC(CC)C(=O)Nc1ccc(Nc2ccccc2)cc1 | -0.165
26 | CCOc1ccc(-c2cn3ccccc3n2)cc1[N+](=O)[O-] | 0.461
27 | CCCCN(CCCC)C(=S)NC(=O)c1ccccc1Cl | -0.755
28 | S=C(NCC1CCCCC1)Nc1ccc(Oc2ccccc2)cc1 | 0.317
29 | COc1ccc(-c2nnc(SC(C)C(=O)Nc3cccc(Cl)c3)o2)cc1 (centres undefined) | -0.517
30 | CCOC(=O)C1=C(C)Nc2nc(SCc3cccnc3)nn2C1c1ccc(OC)cc1 (centres undefined) | 0.463
31 | COCc1nnc(NC(=O)c2cccs2)s1 | -0.0696
32 | CCCN1CNC(=S)N(c2ccc(C(=O)OCC)cc2)C1 | -2.04
33 | Cc1ccc(Cl)cc1NC(=O)CC(O)(C(F)(F)F)C(F)(F)F | -2.38
34 | O=C1CCc2cc(S(=O)(=O)NC(C(=O)NCc3cccnc3)c3ccccc3)ccc2N1 (centres undefined) | -0.174
35 | Cc1csc(SCC(=O)Nc2ncc(Cl)c(C)c2Cl)n1 | 0.185
36 | CN(C(=S)NC(=O)c1ccccc1Br)C1CCCCC1 | 3.51 (active)
37 | Cc1ccc(-c2ccc(/C=N/NC(=S)Nc3ccccc3)o2)cc1[N+](=O)[O-] | 0.442
38 | CCOCCn1c(=NC(=O)c2cc3ccccc3oc2=O)sc2cc(S(N)(=O)=O)ccc21 | -0.105
39 | O=C(O)CCC(=O)NNC(=O)c1cccc(Br)c1 | -0.13
40 | COc1cc(NC(=O)c2ccc(COCC(F)(F)F)cc2)cc(OC)c1OC | -0.608
41 | Clc1ccc(C(c2nnnn2C2CCCC2)N2CCSCC2)cc1 (centres undefined) | -0.998
42 | COC(=O)Nc1sc(C(=O)N(C)C)c(C)c1C(=O)OC | 0.175
43 | CN(C)c1cccc(C(=O)Nc2ccc(N3CCOCC3)cc2)c1 | -0.0628
44 | CCn1c(SCc2ccccc2Cl)nc2ccccc21 | 0.866

Row | Compound | z-score
45 | Cc1ccc2cccc(NC(=S)NC(=O)c3ccnn3C)c2n1 | 2.25
46 | Cc1[nH]c(=O)[nH]c(=O)c1NC(=O)c1sc2nc3c(C)cccc3cc2c1N | -0.256
47 | Cc1ccc(S(=O)(=O)NC(CC(=O)N2CCc3ccccc32)c2ccco2)cc1 (centres undefined) | -0.465
48 | CCN(CC)CCCNC(=O)c1cc2c(=O)n(C)c3ccccc3c2n1C | 1.21
49 | O=C(NC(=S)Nc1ccc(N2CCOCC2)c(Cl)c1)C(c1ccccc1)c1ccccc1 | 0.604
50 | Cc1cc(C)c2oc(-c3cccc(NC(=O)c4ccc(F)cc4)c3)nc2c1 | -0.0725
51 | CCOC(=O)C1=NN(C(C)=O)C2(CC(=O)N(c3cccc(C)c3)C2=O)C1 (centres undefined) | -0.0266
52 | Cc1sc2nc(SCC(=O)NCc3ccco3)n(C)c(=O)c2c1C | -0.982
53 | CCOC(=O)c1c(N)sc2c1CCC(CC)C2 (centres undefined) | 0.0842
54 | Nn1c(-c2cccc(Br)c2)n[nH]c1=S | -0.267
55 | Cc1ccccc1-c1nc(CN2CCC(C(=O)NCCCN3CCOCC3)CC2)c(C)o1 | -0.636
56 | O=C(Nc1ccccc1)c1ccc(S(=O)(=O)NCc2ccco2)cc1 | -0.18
57 | S=C1Nc2cc(Cl)ccc2Sc2ccccc21 | 11.3 (active)
58 | Cc1ccc(S(=O)(=O)NCCCNS(C)(=O)=O)cc1 | 0.0948
59 | CC(NC(=O)c1ccccc1NC(=O)CSc1nnnn1C)c1ccccc1 (centres undefined) | 2.05
60 | CCOC(=O)c1c(-c2ccccc2)csc1NC(=S)N(CC)CC | 0.121
61 | Cc1cccc(NC(=O)c2sc(Cl)nc2C)c1C | 0.181
62 | Clc1ccc2c(c1)-c1nnc(Br)n1-c1ccccc1S2 | -4.38 (active)
63 | CC(=O)Nc1ccc(NC(=O)CSCc2cnn(-c3ccccc3)c2-n2cccc2)cc1 | -0.225
64 | Cc1ccc(SCCNC(=O)c2ccccc2C)cc1 | -0.0405
65 | CCCCN(CC)CCCNC(=O)c1cc2c(=O)n(C)c3ccccc3c2n1C | 2.54
66 | COc1ccccc1Nc1nnc(C)c(=O)[nH]1 | -0.361

Row | Compound | z-score
67 | Cc1cccc(OCC(O)Cn2c(=N)n(CCN3CCCCC3)c3ccccc32)c1 (centres undefined) | 5.06 (active)
68 | CC1(C)Cc2nc(N3CCOCC3)c(C#N)cc2CO1 | -0.0959
69 | COc1ccc(C)cc1C1=Nc2ccccc2C1(C)C | -0.42
70 | CCOC(=O)c1[nH]c(C)c(/C(O)=C2\C(=O)C(=O)N(CCN(C)C)C2c2ccc(C)o2)c1C (centres undefined) | -0.288
71 | CN(Cc1ccccc1)C(=S)NC(=O)C1CCCCC1 | 1.47
72 | CCN(CC(=O)Nc1ccc(OC)c(OC)c1)S(=O)(=O)c1ccc(C)cc1 | 0.404
73 | CSC(=O)NC12CC3CC(CC(C)(C3)C1)C2 | 8.08 (active)
74 | CN(Cc1nc2ccccc2c(=O)[nH]1)c1ccccc1 | -0.0308
75 | Cc1cc(C)nc(SCC(=O)c2c(N)n(C)c(=O)n(C)c2=O)n1 | -0.282
76 | CCOC(=O)c1ccccc1NC(=O)Cc1ccccc1OC | -0.663
77 | CC(C)(C)c1ccc(CSc2nnc(-c3ccccn3)n2Cc2ccco2)cc1 | -0.295
78 | CCN(CC)S(=O)(=O)c1ccc(N2CCCCC2)c(NC(=O)/C(C#N)=C/c2ccc(OC)cc2)c1 | -0.0436
79 | Cc1ccc(NC2=NC(=S)N(CC#N)C23CCCCC3)cc1 | 3.98 (active)
80 | COc1ccc(-c2nnc(-c3ccc(OCC(C)C)cc3)o2)cc1 | 0.807
81 | CC(NC(=O)COc1ccccc1)C(=O)NC1=NCCS1 (centres undefined) | 3.96 (active)
82 | CCC(C(=O)Nc1nc(C)cs1)c1ccccc1 (centres undefined) | -0.691
83 | CCCN1CCN(C(=O)c2cn(CC(C)C)c(=O)c3cc(OC)c(OC)cc23)CC1 | -0.37
84 | CC(C)NC(=O)CCCn1c(=S)[nH]c2cc3c(cc2c1=O)OCO3 | 0.566
85 | CCOc1ccc(C2=NNC(c3cccs3)=Nc3ccc(OC)cc32)cc1 | 3.11 (active)
86 | Cn1c(Cc2csc(N)n2)nnc1SCC(=O)NCc1ccccc1 | 0.898
87 | Cc1ccc(S(=O)(=O)NCC(=O)N(CC(=O)NCc2ccco2)Cc2ccc3c(c2)OCO3)cc1 | -0.622
88 | O=C(CN1CCOCC1)Nc1ccc(OCc2ccccc2)cc1 | 0.323

Row | Compound | z-score
89 | COC(=O)c1cccc(CSc2nc3ccccc3[nH]2)c1 | 0.475
90 | COc1cc(CNc2ccc(N3CCCC3)cc2)ccc1OCc1ccccc1 | 3.82 (active)
91 | Cc1ccc(S(=O)(=O)N(C)C)cc1NC(=O)CCNC(=O)c1ccccc1Cl | -0.212
92 | O=C(CN1CCOCC1)Nc1ccccc1C(=O)O | -0.257
93 | CCN1C(=O)/C(=C/c2ccc(C)s2)NC1=S | 15.1 (active)
94 | O=C(OCC1COc2ccccc2O1)c1c(F)cccc1F (centres undefined) | 0.396
95 | O=C(Cc1c[nH]c2ccccc12)NCc1ccc(Cl)cc1 | 0.348
96 | CC(C)NC(=O)CSCc1c(Cl)cccc1Cl | -0.342
97 | COc1ccc(N2CCc3c(C)nc4c(OC)cc(OC)cc4c32)c(OC)c1 | 0.775
98 | CCc1cc2c(N[C@@H](Cc3c[nH]c4ccccc34)C(=O)O)ncnc2s1 | -0.16
99 | CCCNC(=O)C(Cc1ccccc1)NS(=O)(=O)c1ccc2c(c1)CCC(=O)N2 (centres undefined) | 0.179
100 | Cn1nnc2cc(NC(=O)N3CCN(c4ccccn4)CC3)ccc21 | 0.387
101 | O=C(/C=C/c1cccc([N+](=O)[O-])c1)NCCSc1ccccc1 | -0.3
102 | Cc1cc(/C=C2/C(=O)NN(c3ccccc3)C2=O)c(C)n1-c1cccc(O)c1 | -0.338
103 | O=c1c2ccc(Cl)cc2[nH]c(=S)n1CCC1=CCCCC1 | 5.05 (active)
104 | CCCCn1c(Nc2ccccc2)nc2ccccc21 | 0.15
105 | Cc1ccc(-n2nnnc2SCC(=O)c2ccc3c(c2)NC(=O)CO3)c(C)c1 | -0.0959
106 | C=CCNC(=O)/C(=C\c1ccc2c(c1)OCO2)NC(=O)c1ccc(Br)cc1 | -0.116
107 | COc1ccc2nc3oc(C(=O)Nc4ccc(OC)c(OC)c4)cc3cc2c1 | 4.91 (active)
108 | O=C(Nc1ccc(F)cc1F)c1ccco1 | -0.0416
109 | Cc1ccc(S(=O)(=O)N2CCOCC2)cc1NC(=O)CSc1nnc2cc(C)c3ccccc3n12 | -1.43
